Test results from PubChem BioAssay (Tox21).
Inconclusive results are not listed. The source made the active and inactive calls. The call rests on the fitted dose curve.

molecular target: Thyrotropin receptor (Homo sapiens) (UniProt P16473); assay: qHTS assay to identify small molecule antagonists of the thyroid stimulating hormone receptor (TSHR) signaling pathway (AID 1259385); conditions: TSHR-HEK293 cAMP HTRF, TSH-stimulated antagonist mode; series mostly up to 92.4 µM; further: nearly all actives have a fitted effect of over 20% in size
Source text: U.S. Tox21 Program National Center for Advancing Translational Sciences [NCATS] NIH Chemical Genomics Center [NCGC] U.S. Environmental Protection Agency [EPA] National Institutes of Environmental Health Sciences [NIEHS] National Toxicology Program [NTP] U.S. Food and Drug Administration [FDA] Tox21 Assay Overview: TSHR is the receptor for thyrotropin (thyroid stimulating hormone or TSH), a member of the glycoprotein hormone family. TSH is released by the anterior pituitary gland and is the main regulator of thyroid gland growth and development. Upon binding circulating thyrotropin, a G-protein signal cascade activates adenylyl cyclase and […] cAMP concentration is increased. cAMP is a key second messenger involved extensively in cellular signal transduction pathways associated with the majority of G-protein coupled receptors (GPCRs). The activation of these GPCRs by neurotransmitters, lipids, nucleotides, peptides and hormones results in the activation or the inhibition of plasma membrane-bound adenylate cyclase through heterotrimeric G-proteins. A cell-based TSHR assay can be used to screen chemical compounds that modulate TSHR either in agonist or antagonist mode.
Tox21 Assay Protocol Summary: TSHR-Hek293 cells were dispensed at 800 cells/4uL/well in 1536-well white plates using a Multidrop dispenser. After the assay plates were incubated at a 37C/5% CO2 incubator for 18 hrs, 23 nL of compounds dissolved in DMSO, positive controls or DMSO only was transferred to the assay plate by a pin tool, followed by 1 ul medium containing Ro20-1724. For the antagonist mode screening, 1 uL of TSH was added on the top of the cell/compound mixtures to achieve a final agonist concentration of 1.5 ng/mL. After 30 min of incubation at room temperature, 2.5 ul/well of cAMP-d2 and 2.5 ul/well of anti-cAMP-cryptate were added respectively into the assay plates using a Flying Reagent Dispenser. The plates were incubated at room temperature for 1 hr. The fluorescence intensity in the plates was measured using an Envision plate reader. Each test compound was measured at 15 concentrations and in triplicates.
On the % scale 0 is the no-effect control and ±100 the full control effect.

Chain of Thyrotropin receptor (Homo sapiens) (P16473 whole entry, looked up): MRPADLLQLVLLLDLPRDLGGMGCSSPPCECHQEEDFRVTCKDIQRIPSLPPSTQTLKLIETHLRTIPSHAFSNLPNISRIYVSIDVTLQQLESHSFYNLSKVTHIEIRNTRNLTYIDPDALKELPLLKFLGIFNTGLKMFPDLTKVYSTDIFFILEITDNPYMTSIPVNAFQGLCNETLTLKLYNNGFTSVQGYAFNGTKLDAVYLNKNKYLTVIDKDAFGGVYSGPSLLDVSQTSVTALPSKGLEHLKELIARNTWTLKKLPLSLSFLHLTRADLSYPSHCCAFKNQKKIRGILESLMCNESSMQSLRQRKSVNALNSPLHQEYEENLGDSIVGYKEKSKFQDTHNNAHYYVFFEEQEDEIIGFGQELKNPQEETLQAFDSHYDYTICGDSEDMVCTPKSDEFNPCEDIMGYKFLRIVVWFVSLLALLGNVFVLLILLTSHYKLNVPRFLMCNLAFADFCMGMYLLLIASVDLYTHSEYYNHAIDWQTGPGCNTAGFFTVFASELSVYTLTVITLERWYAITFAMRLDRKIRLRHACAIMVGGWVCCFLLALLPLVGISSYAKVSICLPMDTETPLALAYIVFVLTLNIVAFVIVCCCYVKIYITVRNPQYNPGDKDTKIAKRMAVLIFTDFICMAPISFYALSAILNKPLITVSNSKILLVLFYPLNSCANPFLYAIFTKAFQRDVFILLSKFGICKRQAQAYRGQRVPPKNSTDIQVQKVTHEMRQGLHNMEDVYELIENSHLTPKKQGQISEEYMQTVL

SMILES	outcome	activity change, negative = inhibition
c1ccc2sc(SN3CCOCC3)nc2c1	inactive	–
CCC1C(=O)OCC1Cc1cncn1C (stereo not given)	inactive	–
CN(C)CCCN(C)CCCN(C)C	inactive	–
CO/N=C(\C(=O)N[C@@H]1C(=O)N2C(C(=O)O)=C(CSc3nc(=O)c(O)nn3C)CS[C@H]12)c1csc(N)n1	inactive	–
O=C(O)CC(C(=O)O)S(=O)(=O)O (stereo not given)	inactive	–
CC(COc1ccccc1)NN (stereo not given)	inactive	–
CO[Si](C)(OC)c1ccccc1	inactive	–
CC(C)C1CCC(O)CC1 (stereo not given)	inactive	–
C=CC(C)(CCC=C(C)C)OC(=O)CC (stereo not given)	inactive	–
c1ccc(CCc2ccccc2)cc1	inactive	–
CN(C)C(=O)Oc1cccc([N+](C)(C)C)c1	inactive	–
O=[N+]([O-])c1cncn1CCN1CCOCC1	inactive	–
CCCCCCCCCCCCCCCCCCO	inactive	–
CO[C@@]1(NC(=O)C(C(=O)O)c2ccc(O)cc2)C(=O)N2C(C(=O)O)=C(CSc3nnnn3C)CO[C@@H]21 (stereo not given in full)	inactive	–
CC[N+](C)(CC)CCOC(=O)C1c2ccccc2Oc2ccccc21	inactive	–
CC(=O)c1ccc2ccccc2c1	inactive	–
C[N+]12CCC(CC1)C(OC(=O)C(O)(c1ccccc1)c1ccccc1)C2 (stereo not given)	inactive	–
O=C(O)CCCC[P+](c1ccccc1)(c1ccccc1)c1ccccc1	inactive	–
C=COCC1CCC(COC=C)CC1 (stereo not given)	inactive	–
CC(=O)c1cnccn1	inactive	–

SMILES	outcome	activity change, negative = inhibition
Cc1ncc(COP(=O)(O)O)c(C=O)c1O	inactive	–
Nc1ccncc1N	inactive	–
CC(C)(C)c1ccc(-c2ccc(C(C)(C)C)cc2)cc1	inactive	–
Cc1coc2ccccc2c1=O	inactive	–
CC(CC=O)CC(C)(C)C (stereo not given)	inactive	–
NC(=O)NC1N=C([O][Al])NC1=O (stereo not given)	inactive	–
CCCCCCCC1CCCC1=O (stereo not given)	inactive	–
O=C(CO)[C@@H](O)[C@H](O)[C@@H](O)CO	inactive	–
Cc1ccc(C(=O)c2ccc(CC(=O)O)n2C)cc1	inactive	–
C=CN1CCCCCC1=O	inactive	–
CNCC(O)c1ccc(O)c(O)c1 (stereo not given)	inactive	–
CCCc1nn(C)c2c(=O)[nH]c(-c3cc(S(=O)(=O)N4CCN(C)CC4)ccc3OCC)nc12	inactive	–
CCCCOCCOC(=O)COc1cc(Cl)c(Cl)cc1Cl	inactive	–
CC(C)(C)OC(=O)c1cccc(N)c1	inactive	–
O=C(O)c1cc(C(=O)O)cc(C(=O)O)c1	inactive	–
Nc1ccn([C@@H]2O[C@H](CO)[C@@H](O)C2(F)F)c(=O)n1	inactive	–
CCCCN1C=CN(C)C1	–	1.39% [at 19 µM] (inactive)
Cc1onc(-c2c(Cl)cccc2Cl)c1C(=O)Cl	inactive	–
CN1CC(=O)N/C1=N/C(=O)Nc1cccc(Cl)c1	inactive	–
C[N+](C)(CCOc1ccccc1)Cc1cccs1	inactive	–
